Where “and” joins values, the source holds several entries; their conditions need not be identical. Identical values can stand only once. Among all 230,000 compounds or so, about 3,600 (1.6%) were called active. Not shown: some 15% with an inconclusive outcome. The full list was thinned out, with actives kept by preference. Values without a mark were called inactive. Calls come from the whole dose curve; as a rule, active = well fitted inhibition curve with a large enough effect (not every such curve was filed as active); inconclusive = small, poorly fitted or top-dose-only effect, or another doubt; inactive = no such curve, though single readings can be large or run the other way.
Note: nearly all actives have a fitted effect of over 50% in size.
Potency is the fitted concentration of half-maximal effect.
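Throughout, for activity change, negative = inhibition: 0% = wells with enzyme and -100% = buffer wells without enzyme.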

This assay deals with Lysine-specific demethylase 4E (Homo sapiens) (UniProt B2RXH2). Kind of assay: qHTS Assay for Inhibitors of Human Jumonji Domain Containing 2E (JMJD2E). Particulars: JMJD2E catalytic domain, FDH-coupled NADH fluorescence (FDH is formaldehyde dehydrogenase); series mostly up to 57.1 µM; activity change, negative = inhibition: at the top concentration.
Sequence of Lysine-specific demethylase 4E (Homo sapiens) (B2RXH2 1-337 limits assumed): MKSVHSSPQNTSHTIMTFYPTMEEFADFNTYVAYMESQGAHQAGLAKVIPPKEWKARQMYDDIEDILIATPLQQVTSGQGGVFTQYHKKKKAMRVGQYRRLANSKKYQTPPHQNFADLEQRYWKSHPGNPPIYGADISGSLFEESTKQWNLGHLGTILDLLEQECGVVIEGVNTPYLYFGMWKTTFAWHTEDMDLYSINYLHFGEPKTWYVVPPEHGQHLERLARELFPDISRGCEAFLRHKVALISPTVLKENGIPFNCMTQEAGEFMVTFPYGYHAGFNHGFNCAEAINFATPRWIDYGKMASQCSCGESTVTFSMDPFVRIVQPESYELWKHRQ
Turning to `CCN(CC)CCCN=C(N)N`, the “activity change, negative = inhibition” value was 6.35%. Regarding `O=c1c(-c2ccccc2)cnc2n1CCS2`, the “activity change, negative = inhibition” value is -0.466%. As for `Oc1c(Br)cccc1/C=N/Nc1c(F)c(F)c(F)c(F)c1F`, the “activity change, negative = inhibition” value is 0.236%. Take `O=C(c1cc(COc2c(F)cccc2F)on1)N1CCSCC1`: the “activity change, negative = inhibition” value was 4.11%.

As to `ON=C1/C(=N\O)CC2(C/C1=N/O)OCCO2`, the Potency is 7.08 µM (active). `Cc1cc(OCCCCOc2ccc(C#N)cc2)ccc1[N+](=O)[O-]`: the “activity change, negative = inhibition” value was -10.5%. In the case of `CCCc1ccc(C(=O)[C@@H]2[C@@H](C(C)=O)N3c4ccc(F)cc4C=C[C@@H]3[C@@]23C(=O)Nc2ccccc23)cc1`, the Potency was 14.1 µM (active). For the compound `COc1ccc(OC)c(NC(=O)CN(Cc2ccc(Cl)cc2)S(C)(=O)=O)c1`, the “activity change, negative = inhibition” value was 1.48%. Take `CCc1ccc[n+](-c2nc([O-])sc2C=O)c1`: the “activity change, negative = inhibition” value is 1.47%. In the case of `COc1ccccc1P(=O)(c1ccccc1)c1ccccc1NC(C)=O` (stereo not given), the “activity change, negative = inhibition” value is 3.73%. The same measure, in the same setting: in the case of `CCc1cccc2c(=O)c(C(=O)NCCCOC)c[nH]c12` it was -11.7%.

On to `CCC(C)(C)NC(=O)C1c2ccccc2Oc2ccccc21`, for which the “activity change, negative = inhibition” value is 9.54%.

For `O=C(NCCOCc1ccc(Cl)cc1)c1ncn[nH]1`, the “activity change, negative = inhibition” value was 3.54%. The same measure, in the same setting: in the case of `COc1ccc(/C(O)=C2/C(=O)C(=O)N(CCCN(C)C)C2c2ccccc2)cc1OC` (stereo not given) it was -12.7%.

Consider `CC(=O)Nc1ccc(NC(=O)CSc2ncnc3c2cnn3Cc2ccccc2)cc1`, for which the “activity change, negative = inhibition” value is 0.598%.

As for `O=C(c1cccnc1)N(c1cc2sc(=O)oc2c2ccccc12)S(=O)(=O)c1ccccc1`, the Potency is 14.1 µM (active).

Take `CSc1nnnn1-c1c(C)cc(C)cc1C`: the “activity change, negative = inhibition” value is -5.36%. On the same count and under the same terms, in the case of `O=C(NCc1ccco1)O[C@@H]1C(=O)c2cc(Br)ccc2O[C@H]1c1ccc2c(c1)OCO2` it was 17.8%; in that of `CCCCCCCC(=O)OC(CN1CCCCCC1)CN1CCCC1=O` (stereo not given), 1.81%. The same measure, in the same setting: in the case of `Cc1onc(C(=O)NN)c1-c1csc(COc2ccccc2)n1` it was 33.8%. `O=[N+]([O-])c1cc(Cl)cc(/C=N/NC(=S)Nc2cc(S(=O)(=O)N3CCOCC3)ccc2Cl)c1O`: the Potency was 8.91 µM (active). In the case of `CC(C)CCNC(=O)C1CCC(CNc2c(N3CCC(C)CC3)c(=O)c2=O)CC1` (stereo not given), the “activity change, negative = inhibition” value is 1.04%. Consider `COCCN1C=C2C(=O)C(C)(OC(=O)C3CCCC3)C(=O)C=C2C=C1c1ccsc1` (stereo not given), for which the Potency is 3.55 µM (active).

Turning to `Cc1c(CCOC(=O)CC23CC4CC(CC(C)(C4)C2)C3)sc[n+]1Cc1ccc([N+](=O)[O-])cc1`, the Potency is 10 µM (active). In the case of `COc1ccc(COCC(O)CN2CCC(C(N)=O)CC2)cc1` (stereo not given), the “activity change, negative = inhibition” value was -0.742%. Same read-out and setting: in the case of `O=C(Nc1ccc(N2CCN(C(=O)c3ccccc3)CC2)c(Cl)c1)c1ncn[nH]1` it was -12.6%.

Regarding `CCn1cc(CN2CCCC(CNS(=O)(=O)Cc3ccccc3)C2)cn1` (stereo not given), the “activity change, negative = inhibition” value is -1.97%.

With `COc1ccc(N(C(=O)c2cccnc2)S(=O)(=O)c2ccc3c(c2)n(C)c(=O)n3C)cc1`, the “activity change, negative = inhibition” value is -1.75%. As to `Oc1ccc2ccccc2c1N=Nc1nccs1`, the Potency was 28.2 µM (active). On to `N#C/C(=C\c1ccc(O)c(O)c1)C(=O)NCc1ccccc1`, for which the Potency was 15.8 µM (active) and 20 µM (active). For the compound `COc1ccc(CCNS(=O)(=O)c2cccc3cccnc23)cc1OC`, the “activity change, negative = inhibition” value is 8.86%. The same measure, in the same setting: with `CCN(CC)CC1(O)CCN(C(=O)c2ccc(Cl)c(Cl)c2)CC1` the figure was -3.78%. For `Cc1ccnc(NC(=O)CCC(=O)N(CC(=O)NCCc2ccccc2)Cc2cccs2)c1`, the “activity change, negative = inhibition” value is 4.44%.

For the compound `CN(C)C(=S)Nc1ccc(Br)cc1Cl`, the Potency result was “inactive”.

On to `O=C(Nc1ccc(Cl)cc1)Nc1ccc(C(=O)N2CCOCC2)cc1`, for which the “activity change, negative = inhibition” value is 4.19%. As to `CCOC(=O)c1ccc(N2C(=O)CC(Sc3nc(O)c(CC)c(=O)[nH]3)C2=O)cc1` (stereo not given), the “activity change, negative = inhibition” value is 8.88%. Consider `CCC(=O)/C=C1\Sc2ccccc2N1CC`, for which the “activity change, negative = inhibition” value is -12.4%. For the compound `O=C1CCC(=O)N(O)CCCCCNC(=O)CCC(=O)N(O)CCCCCNC(=O)CCC(=O)N(O)CCCCCN1`, the Potency is 7.94 µM (active). In the case of `CCOCCCNCc1cc(Br)ccc1OCC`, the “activity change, negative = inhibition” value was -8.97%. The same measure, in the same setting: with `O=C(O)CC/C(=N\NC(=O)c1ccc(F)cc1)c1ccc(Br)cc1` the figure was 26.4%. For `Cc1cccc(-[n+]2c(-c3cccc(Br)c3)[nH]c3nc4ccccc4nc32)c1`, the Potency was 25.1 µM (active). As to `CC1(OC(=O)CCc2ccccc2)C(=O)C=C2C=C(c3ccc(C#N)cc3)N(CCc3ccccn3)C=C2C1=O` (stereo not given), the activity change, negative = inhibition is -1.14% [at 11.4 µM]. Same read-out and setting: in the case of `CN(C)C(=O)c1nc2ccc(Cl)cn2c1CNCc1cccc(OC(F)(F)F)c1` it was -3.13%. On to `COc1ccc(C(=O)C2CCCN(C(=O)c3cnsn3)C2)c(C)c1` (stereo not given), for which the “activity change, negative = inhibition” value is 1.42%. As for `O=S(=O)(Nc1n[nH]c(C(F)(F)F)n1)c1ccccc1`, the “activity change, negative = inhibition” value was -3.67%. For `O=c1oc2c(CN3CCCCC3)c(O)ccc2c2c1CCCCC2`, the Potency is 3.16 µM (active). In the case of `CCOc1ccc(NC(=O)CCC(=O)N/N=C/c2ccc([N+](=O)[O-])s2)cc1`, the “activity change, negative = inhibition” value is -2.83%.

Consider `Cc1ccc(/C=N/NC(=S)Nc2cccc(S(=O)(=O)N(C)C)c2)o1`, for which the “activity change, negative = inhibition” value is 2.81%. Regarding `CCn1cc(C(=O)NCCCN2CCCCCC2)c(=O)c2cc(S(=O)(=O)N3CCc4ccccc4C3)ccc21`, the Potency was 25.1 µM (active). Take `Nc1ccc(N=Nc2ccccc2Cl)c(N)n1`: the “activity change, negative = inhibition” value was -0.968%. Regarding `CCNC(=O)CC1C(=O)N(c2ccc(OC)cc2)C(=S)N1CCc1ccncc1` (stereo not given), the “activity change, negative = inhibition” value is -7.56%. The same measure, in the same setting: in the case of `O=C(NNS(=O)(=O)c1ccccc1)c1cnn(-c2ccc(Cl)cc2)c1C(F)(F)F` it was 8.91%.

In the case of `CC(OC(=O)c1ccc(NS(=O)(=O)c2ccc3[nH]c(=O)[nH]c3c2)cc1)C(=O)Nc1cccc(Cl)c1Cl` (stereo not given), the “activity change, negative = inhibition” value is -4.34%. As for `O=C(NCc1ccccc1)c1ccc(S(=O)(=O)Nc2cccc(C(F)(F)F)c2)cc1`, the Potency result was “inactive”.

`Cn1c(CO)cnc1SCc1ccccc1`: the “activity change, negative = inhibition” value was -1.07%.

Source of the values: PubChem BioAssay AID2147 (National Center for Advancing Translational Sciences (NCATS), 2009).
